Test systems include T-47D breast; BT-549 breast; MDA-MB-435 melanoma; SW-620 colon; MCF7 breast; HCT-116 colon; HCC-2998 colon; KM12 colon.
What all share (assay): NCI-60 one-dose screen, 48 h (100 = growth as untreated, 0 = no growth, -100 = all killed)
What all share (conditions): 10 µM unless noted

Each structure is given as a SMILES string. Compounds without any hit were thinned out: in the full panel of roughly 83,000, 20% have a hit.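 Single-dose data. Exposure time 48 hours. Values below 10 considered active.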 A number with no mark means an inactive call. Active and inactive are the calls of the source.

On to `CN1C(=O)C(C2=NNC(c3ccccc3C(=O)O)C2)C(=O)N(C)C1=O` (configuration not stated), for which the growth is 87.4% with T-47D breast; 104% in the assay with BT-549 breast; 104% in the assay with MDA-MB-435 melanoma; 99.7% with SW-620 colon; 99.7% in the assay on MCF7 breast; 99.4% with HCT-116 colon. Moreover, the growth in the assay with HCC-2998 colon is 117%; with KM12 colon, 104%.
In the case of `CN(C)CCCN1c2ccccc2CCc2ccccc21`, the growth with T-47D breast was 91.8%; in the assay on BT-549 breast it was 95.8%; in the assay with MDA-MB-435 melanoma, 102%; with SW-620 colon it was 111%; in the assay with MCF7 breast it was 80.5%; with HCT-116 colon it was 96.6%. Besides, the growth with HCC-2998 colon is 99.7%; with KM12 colon it was 103%.
`COc1ccc(-c2cc(-c3cn(-c4cccc(Cl)c4)nc3-c3ccc(OC)cc3)[nH]c(=S)n2)cc1`: the growth in the assay with T-47D breast is 72.1%; in the assay on BT-549 breast it was 103%; in the assay on MDA-MB-435 melanoma, 63.5%; in the assay with SW-620 colon, 66.6%; in the assay on MCF7 breast it was 86.1%; with HCT-116 colon, 69.7%. Besides, the growth in the assay with HCC-2998 colon is 55.2%; with KM12 colon, 86.7%.
For `C/C(=N\Nc1ccc([N+](=O)[O-])cn1)c1ccc(N)cc1`, the growth with T-47D breast is 103%; with BT-549 breast, 100%; in the assay on MDA-MB-435 melanoma, 96.5%; in the assay on SW-620 colon, 112%; in the assay on MCF7 breast, 85%; with HCT-116 colon it was 97.8%. In addition, the growth is 102% with HCC-2998 colon and 95.5% with KM12 colon.
With `COc1cc(OC)c(Cl)cc1N`, the growth in the assay with T-47D breast was 98.8%; in the assay on BT-549 breast, 123%; with MDA-MB-435 melanoma it was 98.2%; in the assay on SW-620 colon, 102%; in the assay on MCF7 breast, 95.5%; in the assay with HCT-116 colon, 106%. Further, the growth with HCC-2998 colon is 106%; with KM12 colon, 107%.
On to `CCOC(=O)N1C2CCC(C2)N1C(=O)OCC`, for which the growth in the assay with T-47D breast is 108%; with BT-549 breast, 101%; with MDA-MB-435 melanoma it was 113%; in the assay on SW-620 colon, 105%; in the assay on MCF7 breast, 90.1%; with HCT-116 colon, 103%. For the same compound, the growth is 104% in the assay with HCC-2998 colon and 112% in the assay on KM12 colon.
As for `O=C(O)c1ccccc1Oc1cc(-c2ccco2)nc(OCCN2CCOCC2)n1`, the growth with T-47D breast was 97.2%; in the assay on BT-549 breast it was 96.6%; with MDA-MB-435 melanoma, 101%; in the assay with SW-620 colon it was 115%; with MCF7 breast, 102%; with HCT-116 colon, 97.9%. The figures for the growth with HCC-2998 colon and in the assay with KM12 colon were 108% and 111%, respectively.
For `O=C(Nc1cccc(-n2ccc3c(NC(=O)c4ccccc4)nccc32)c1)c1ccc(Cl)c(Cl)c1`, the growth was -55.4% (active) in the assay with T-47D breast; -75.7% (active) in the assay on BT-549 breast; -78.1% (active) in the assay with MDA-MB-435 melanoma; -80.3% (active) in the assay on SW-620 colon; -83.6% (active) with MCF7 breast; -97.6% (active) in the assay on HCT-116 colon. For the same compound, the figures for the growth in the assay with HCC-2998 colon and in the assay with KM12 colon were -90.9% (active) and -75.2% (active), respectively.
Take `O=S1(=O)NCCN1CCNc1nccc(-c2c(-c3cccc(O)c3)nc3sccn23)n1`: the growth in the assay on T-47D breast was 106%; in the assay on BT-549 breast it was 135%; in the assay on MDA-MB-435 melanoma, 34.7%; in the assay with SW-620 colon, 127%; with MCF7 breast it was 103%; with HCT-116 colon, 97.8%. The figures for the growth in the assay with HCC-2998 colon and with KM12 colon were 113% and 108%, respectively.
As to `Nc1c(N)c2ccccc2c2ccccc12`, the growth in the assay on T-47D breast was 104%; in the assay with BT-549 breast, 112%; in the assay with MDA-MB-435 melanoma it was 107%; in the assay on SW-620 colon, 103%; in the assay with MCF7 breast it was 98.3%; in the assay with HCT-116 colon, 114%. For the same compound, the values for the growth in the assay on HCC-2998 colon and with KM12 colon were 103% and 116%, respectively.
In the case of `CC(C)CCSc1nc(-c2ccc(F)cc2)c(C#N)c(N2CCCCC2)n1`, the growth in the assay with T-47D breast is 79%; with BT-549 breast, 91.4%; with MDA-MB-435 melanoma it was 100%; in the assay with SW-620 colon, 95.6%; with MCF7 breast, 93.6%; with HCT-116 colon, 88%. The growth in the assay with HCC-2998 colon is 102%; in the assay on KM12 colon, 94.5%.
`CC(=O)CC(c1ccc([N+](=O)[O-])cc1)c1c(O)c2ccccc2oc1=O` (configuration not stated): the growth in the assay with T-47D breast was 95.7%; in the assay on BT-549 breast, 88.5%; with MDA-MB-435 melanoma, 103%; in the assay on SW-620 colon, 101%; with MCF7 breast, 102%; in the assay on HCT-116 colon, 101%. In addition, the growth in the assay with HCC-2998 colon was 105%; with KM12 colon, 98.5%.
For the compound `Cc1cc(-c2ccc(N=Nc3c(S(=O)(=O)O)cc4cc(S(=O)(=O)O)cc(O)c4c3O)c(C)c2)ccc1N=Nc1c(S(=O)(=O)O)cc2cc(S(=O)(=O)O)cc(O)c2c1O`, the growth in the assay with T-47D breast is 92.2%; with BT-549 breast it was 108%; with MDA-MB-435 melanoma, 103%; in the assay on SW-620 colon it was 114%; in the assay with MCF7 breast, 101%; with HCT-116 colon, 109%. The growth is 106% in the assay with HCC-2998 colon and 114% with KM12 colon.
Take `CC(=O)N1N=C(C2C(=O)N(C)C(=O)N(C)C2=O)CC1c1ccccc1C(=O)O` (configuration not stated): the growth in the assay on T-47D breast was 95.4%; in the assay on BT-549 breast, 91.8%; in the assay with MDA-MB-435 melanoma, 102%; in the assay with SW-620 colon, 107%; in the assay with MCF7 breast, 101%; in the assay on HCT-116 colon it was 91.3%. Moreover, the growth in the assay on HCC-2998 colon is 113%; in the assay on KM12 colon it was 114%.

(Values after PubChem BioAssay (NCI).)
